From PubChem BioAssay (NCATS)
Records with an inconclusive call do not appear. Calls of active or inactive are those of the source. Calls come from the whole dose curve.

Molecular target: Atrial natriuretic peptide receptor 1 (Homo sapiens) (UniProt P16066)
Experiment: Natriuretic polypeptide receptor (hNpr1) antagonism - Pilot CMLD screen (AID 1347052);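 note: cGMP level read as GloSensor luciferase luminescence after agonist stimulation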
Details: HEK293 hNpr1 GloSensor cGMP luminescence, ANP-stimulated; series mostly up to 9.22 µM

Atrial natriuretic peptide receptor 1 (Homo sapiens), sequence (P16066 whole entry, looked up): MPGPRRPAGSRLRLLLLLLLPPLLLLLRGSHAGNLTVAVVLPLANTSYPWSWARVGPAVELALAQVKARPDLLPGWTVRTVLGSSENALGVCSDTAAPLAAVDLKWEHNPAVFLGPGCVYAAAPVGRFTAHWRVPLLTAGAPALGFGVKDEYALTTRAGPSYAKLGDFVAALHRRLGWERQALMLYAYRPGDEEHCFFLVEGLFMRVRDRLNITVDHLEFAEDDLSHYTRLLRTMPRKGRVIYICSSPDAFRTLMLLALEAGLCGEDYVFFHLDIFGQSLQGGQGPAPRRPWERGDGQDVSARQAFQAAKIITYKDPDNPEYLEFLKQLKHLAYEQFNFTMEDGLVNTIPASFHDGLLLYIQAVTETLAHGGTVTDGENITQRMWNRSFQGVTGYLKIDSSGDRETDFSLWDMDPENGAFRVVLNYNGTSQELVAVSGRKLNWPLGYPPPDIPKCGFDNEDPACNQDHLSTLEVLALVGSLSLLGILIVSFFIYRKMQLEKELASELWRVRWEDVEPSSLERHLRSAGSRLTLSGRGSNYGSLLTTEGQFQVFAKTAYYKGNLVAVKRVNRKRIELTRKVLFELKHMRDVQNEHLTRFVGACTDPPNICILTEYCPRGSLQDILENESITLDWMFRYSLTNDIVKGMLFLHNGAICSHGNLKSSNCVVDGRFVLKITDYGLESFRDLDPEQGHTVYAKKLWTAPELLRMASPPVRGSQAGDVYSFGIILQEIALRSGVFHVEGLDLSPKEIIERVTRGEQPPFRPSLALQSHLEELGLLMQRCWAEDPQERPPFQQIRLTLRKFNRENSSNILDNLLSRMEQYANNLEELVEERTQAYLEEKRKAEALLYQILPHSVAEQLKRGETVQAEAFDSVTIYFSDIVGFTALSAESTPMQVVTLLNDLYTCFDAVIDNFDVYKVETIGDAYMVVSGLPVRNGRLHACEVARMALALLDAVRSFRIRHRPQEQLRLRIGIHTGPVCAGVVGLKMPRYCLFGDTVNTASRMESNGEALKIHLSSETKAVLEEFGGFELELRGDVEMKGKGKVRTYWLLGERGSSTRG

Potency, inactive:
C=CC[C@@H]1C=CC(ON=CC[C@@H]2C=C[C@@H](OC(C)=O)[C@@H](COC(C)=O)O2)[C@H](CO)O1 (some centres not stated)
C[C@@H](c1ccccc1)N1C(=O)[C@@H]2[C@H]3[C@H](O)[C@H](O)CC(=NOC[C@@H](O)COCc4ccco4)[C@H]3CC[C@H]2C1=O
CCOC(=O)CCN1C(=O)[C@@H]2[C@H]3[C@H](O)[C@H](O)CC(=NOCc4ccccc4)[C@@H]3CC[C@H]2C1=O
CC1=CC[C@@H](COc2ccccc2)O[C@@]2(C1)C(=O)N(CC1CC1)c1ccccc12
COC(=O)C1=C(C)N(CC2CC2)C(=O)NC1c1ccc(Br)cc1 (configuration not stated)
C[C@@H]1C=CCC(=O)N2[C@H](CC(=O)N[C@@H]1c1ccccc1)C[C@@H](C)[C@@H]2c1ccccc1
COc1ccc(COC(=O)NN=C2C[C@@H](O)[C@@H](O)[C@@H]3[C@H]4C(=O)N(C5CCCCC5)C(=O)[C@@H]4CC[C@H]23)cc1
COC1=C(C(=O)c2ccccc2)C(=O)[C@@]2(CC=C(C)C)CC(C#N)C[C@@]1(CC=C(C)C)C2=O (some centres not stated)
COc1cccc([C@@H]2Oc3ccc(OC)cc3C(=O)[C@@H]2OC(=O)Nc2cc(OC)c(OC)c(OC)c2)c1
COC(=O)C(C(=O)OC)[C@@H]1O[C@@]23COC=C[C@]2(C)[C@@H]3c2ccccc21
CCC12C=C(C=Cc3ccccc3)C(CC)(C1)C(c1ccccc1)CC2=O (configuration not stated)
CC1=CC[C@@H](COc2ccccc2)O[C@@]2(C1)C(=O)N(Cc1ccc(F)cc1)c1ccccc12
COc1ccc2c(c1)CO[C@H]([C@H](O)CO)[C@H]2C=CC#Cc1ccc(C(C)(C)C)cc1
N#Cc1ccc2c(c1)C[C@]1(CCCCN3C(=O)c4ccccc4C3=O)Oc3cc(-c4ccccc4)oc(=O)c3[C@H]2O1
O=c1oc2ccccc2c2c1[C@H]1O[C@](c3ccsc3)(Cc3ccccc31)O2
O=C1CCCC2=C1[C@H]1O[C@](c3ccsc3)(Cc3c1ccc1ccccc31)O2
CC1(C)CC(=O)C2=C(C1)O[C@@]1(c3ccsc3)Cc3cc(C#N)ccc3[C@H]2O1
COc1cccc([C@@H](NC(=O)C(F)(F)F)[C@@H]2CCCC=C2c2ccccc2)c1
CC(=O)C1=C(C)N(Cc2ccccc2)C(=O)NC1CCc1ccccc1 (configuration not stated)
Oc1ccc2c(c1-c1c(O)c(Br)cc3c1CCCC3)CCCC2
COc1ccc(COC(=O)NN=C2C[C@@H](O)[C@@H](O)[C@@H]3[C@H]4C(=O)N([C@@H](C)c5ccccc5)C(=O)[C@@H]4CC[C@H]23)cc1
COC(=O)C1=C(C(=O)OC)[C@@H]2N(C)c3ccccc3[C@@]23C[C@@H](C(=O)OC)N(C(=O)NCCBr)C3=N1
CC(=O)C1=C(C)N(CCC=Cc2ccccc2)C(=O)NC1c1ccccc1 (configuration not stated)
C[C@H]1CC[C@H]2C(=O)N(Cc3ccccc3)C[C@@H](O)CN2[C@H]1c1cccc(Br)c1
C=C(CCN1C=C(C(=O)OCC)C(c2ccccc2)NC1=O)c1ccc(Cl)cc1 (configuration not stated)
COc1cccc([C@@H]2Oc3ccc(Br)cc3C(=O)[C@@H]2O)c1

outcome, inactive:
CC1=C[C@]2(O[C@H](COc3ccccc3)C1)C(=O)N(C)c1ccccc12
